Assay results: PubChem BioAssay AID2291 (The Scripps Research Institute Molecular Screening Center, 2010)
About 75 (0.5%) of roughly 16,000 compounds were called active. No stated cut-off is given here; in the data, active means inhibition above about 30%; inactive means the rest. What follows is part of a selection rich in actives, with near analogues and random picks from the rest.

Target: Protein phosphatase methylesterase 1 (Homo sapiens) (UniProt Q9Y570)
Assay: inhibitors of human PME-1 in Maybridge library (AID 2291)
Details: recombinant PME-1, FP-Rh probe fluorescence polarization; at 9 µM; hits give high values

Chain of Protein phosphatase methylesterase 1 (Homo sapiens) (Q9Y570 whole entry, looked up): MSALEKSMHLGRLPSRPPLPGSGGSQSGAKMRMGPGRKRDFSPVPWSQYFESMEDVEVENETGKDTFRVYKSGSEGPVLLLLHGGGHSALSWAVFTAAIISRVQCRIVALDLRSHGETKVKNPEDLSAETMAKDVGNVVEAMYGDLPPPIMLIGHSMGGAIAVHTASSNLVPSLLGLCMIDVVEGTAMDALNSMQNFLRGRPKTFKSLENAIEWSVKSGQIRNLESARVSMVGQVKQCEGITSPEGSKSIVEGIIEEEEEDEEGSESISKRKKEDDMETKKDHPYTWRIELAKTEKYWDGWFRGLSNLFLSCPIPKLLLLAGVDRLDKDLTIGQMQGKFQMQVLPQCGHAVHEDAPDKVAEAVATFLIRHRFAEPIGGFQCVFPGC

inhibition, active:
COC(=O)c1ccccc1-c1c2ccc(=O)cc-2oc2cc(O)ccc12 61.2%

inhibition, inactive:
COc1ccc(CCN=C(C)c2cc(Cl)cc(Cl)c2O)cc1OC 0.059%
CSc1nccc(-c2ccc(S(=O)(=O)n3nc(C)c(Br)c3C)s2)n1 -1.68%
CCOC(=O)C(NC(=O)Nc1ccccc1)(Nc1ccccc1OC)C(F)(F)F (configuration not stated) -0.9%
CN(Cc1nnc(-c2ccc3ccccc3c2)o1)c1nnc(C(F)(F)F)s1 3.28%
Fc1cccc(Cl)c1CN1CCN(c2ncnc3scc(-c4cccs4)c23)CC1 -3.44%
OC1(C#Cc2ccccc2)CCN(Cc2ccccc2)CC1 4.15%
Cc1nc(C)c(-c2ccnc(-c3ccc(Cl)cc3)n2)s1 4.12%
CN(NS(=O)(=O)CS(C)(=O)=O)c1ncccc1[N+](=O)[O-] 5.17%
CCCCOC(=O)c1ccc(-c2ccccn2)s1 5.14%
NC(CC(=O)O)c1ccccc1 (configuration not stated) 6.22%
CCCCc1ccc(-n2c(-c3ccc(F)cc3)coc2=O)cc1 2.07%
COc1cccc(C(=O)c2sc3nsc(SCc4ccc(F)cc4)c3c2N)c1 -5.96%
O=C(O)CSC(SCC(=O)O)c1ccc2c(c1)OCO2 -0.753%
O=C(NCc1cccnc1)c1cnc2ccccc2n1 3.18%
O=[N+]([O-])c1ccc(N2CCC2)cc1 0.196%
CC(=O)Nc1ccc(C)cc1N=Cc1ccncc1 2.67%
O=C(O)c1ccccc1/C=N/Nc1cc(Cl)ccc1Cl 6.19%
FC(F)(F)C1=CC=NCCN1 10.1%
O=C(Nc1ccccc1-c1ccccc1)c1cccs1 -1.11%
O=C(NNC(=O)C1c2ccccc2Oc2ccccc21)c1cccc(F)c1 0.119%
COC(=O)c1cnc(Oc2ccc(N)cc2)cc1C(F)(F)F 0.526%
FC(F)(F)c1ccc(Cl)c(NC(=S)NN=C2CCCCCC2)c1 0.88%
CSc1nc(N)nc2nc[nH]c12 -1.11%
N#Cc1c(N)nc2c3c1NC(O)(c1ccccc1)C(C#N)C3c1cc(Cl)ccc1O2 (configuration not stated) -25.9%
NC(=O)c1ccc(-c2csnn2)cc1 4.57%
COc1ccc(NC(=O)C2CC(C)=C(C)CC2C(=O)O)c(N2CCOCC2)n1 (configuration not stated) 1.52%
COC(=O)c1cc(S(=O)(=O)NCc2csc(-c3cccs3)n2)oc1C -1.1%
Cn1c(=O)c(C#N)cn(-c2ccccc2)c1=O 2.81%
Cc1ccc(S(=O)(=O)NC(=O)NCCSCc2ccco2)cc1 5.18%
CC(C)CC(NC(=O)OC(C)(C)C)C(=O)OCc1ccc(CC(=O)O)cc1 (configuration not stated) -2.54%
COc1ccc(CCNCC(O)Cn2ccc3ccccc32)cc1OC (configuration not stated) -0.35%
O=C(O)CCc1cccnc1 5.03%
COc1ccc(-c2nnc(SCC(O)C(F)(F)F)n2-c2cccc(OC)c2)cc1 (configuration not stated) 1.14%
O=S(=O)(c1ccccc1)c1cc(C(F)(F)F)cc(C(F)(F)F)c1 -0.142%
CCOC(=O)c1cc(C)nc(Sc2ccccc2NC(=O)Nc2ccc(Cl)cc2)c1C#N 25.2%
Clc1ccc(-c2csc(-c3cnccn3)n2)s1 -1.61%
O/N=C/c1sccc1Oc1ccccc1 5.19%
CCOC(=O)/C(C#N)=C/N/S(C)=N/N=C/c1ccc(N(C)C)cc1 (configuration not stated) 4.21%
CC1(NC(=O)OCc2ccccc2)CC1NC(=O)OCc1ccccc1 (configuration not stated) -1.61%
CC(=O)N1CCc2cc(NC(=S)Nc3ccccc3Cl)ccc21 -0.615%
O=C(O)/C=C/C(=O)Nc1ccc(NC(=O)c2ccccc2O)cc1 -5.93%
O=C(NCc1ccc2c(c1)OCO2)c1cccc2c1OCCCO2 -4.73%
Cc1cccc(Cl)c1NC(=S)NCCNC(=O)OC(C)(C)C -2.72%
N#Cc1c(-c2cccs2)oc(-n2cccc2)c1-c1cc(Br)cs1 -56.1%
COC(=O)c1sc(SC)c(-c2ccn[nH]2)c1C 2.07%
Cn1c(S(=O)(=O)O)nc2ccccc21 3.94%
CCOC(=O)NC(=O)/C(=C/NCc1cccs1)C(=O)OCC 0.233%
CC(C)(C)C(=O)OCC(N)=S -1.98%
O=C(NC(=S)Nc1nc(-c2ccc(Cl)cc2)cs1)C1CC1 -13.9%
O=C(Cc1cccc2ccccc12)NNC(=O)Nc1ccc(Cl)cc1 -12.8%
CCCCCCCCCCCCCC#CC(O)C(N)CO (configuration not stated) -4.1%
O=C(CNC(=O)c1ccccc1F)c1ccc(Br)cc1 -7.48%
O=S(=O)(Nc1ccc2[nH]ccc2c1)c1cccs1 3.17%
CCCCC#Cc1cncc(C(=O)NNC(=O)Nc2ccc(Cl)cc2)c1 2.26%
O=C(Nc1ccc(OCc2ccccc2)cc1)OCC1CN(Cc2ccccc2)CCO1 (configuration not stated) 5.09%
CCOC(=O)C(=CNc1cc(C(F)(F)F)ccc1NCc1ccccc1)C(=O)OCC 1.63%
NC(=O)C1CCN(CC(O)CSc2ccc(F)cc2)CC1 (configuration not stated) 0.714%
Cc1cc2c(cn1)C(=O)c1ccccc1-2 4.96%
Cc1nc2ccccn2c1C(=O)N/N=C/c1cn(-c2ccccc2)nc1-c1cccs1 1.07%
O=c1[nH]/c(=C/c2ccc(OC(F)(F)F)cc2)c(=O)[nH]/c1=C/c1ccc(OC(F)(F)F)cc1 -0.938%
CC(=O)Nc1cccc(-n2nnc(SCC(=O)c3cc(-c4ccccc4)no3)n2)c1 -46.5%
O/N=C(\c1ccccc1)c1ccccn1 1.61%
CC(=O)Nc1cccc([N+](=O)[O-])c1 2.8%
N#C/C(=C\N1CCc2ccccc21)S(=O)(=O)c1ccc(C(F)(F)F)cn1 2.09%
O=C(CN1C(=O)/C(=C/c2ccccc2Cl)N=C1c1ccccc1)c1ccccc1 -14%
CCCN(CCC)S(=O)(=O)c1ccc(C(=O)O/N=C(\C)c2ccccc2O)cc1 0.391%
O=C1CCN(Cc2ccccc2)C(=O)N1c1ccc2c(c1)CCO2 5.14%
Cc1nnc(Sc2ccc([N+](=O)[O-])c(Sc3nnc(C)s3)n2)s1 5.33%
COC(=O)c1ccccc1NC(=O)c1ccc(Oc2cc(Cl)cc(Cl)c2)o1 -2.65%
Cc1ccc2oc(-c3cccs3)nc2c1 2.37%
NC(=NC(=O)CCn1c(=O)oc2ccccc21)c1cc(Cl)cc(Cl)c1 -1.92%
CCOC(=O)Cc1csc(NC(NC(=O)OCC)(C(F)(F)F)C(F)(F)F)n1 4.35%
Cn1/c(=N\N=C2CCCCC2)sc2ccccc21 24.3%
NC(=S)N/N=C\Cc1nnnn1-c1ccc(Cl)cc1 1.94%
Clc1ccc(C2=NN(Cc3ccccc3)CC2)s1 2.04%
CSC(=Nc1ccccc1C(F)(F)F)N1CCCC1 -2.33%
O=C(Nn1cnnc1)c1cccs1 5.13%
O=C(Nc1cc2ccccc2s1)N1CCN(Cc2c(F)cccc2Cl)CC1 0.279%
CC(C)(C)c1ccc(NC(=O)c2ccco2)c(NC(=O)C(Cl)(Cl)Cl)c1 2.58%
CCCc1c(C(=O)Nc2ccc(F)cc2)cnn1-c1ccccc1 3.87%
Cc1ccc(NC(=S)C(C#N)C(=O)N2CCCC2)c(C)c1 (configuration not stated) -4.1%
CCOC(=O)CNC(=O)CCc1cc(OC)c(OC)c(OC)c1 6.62%
Cn1cnc([N+](=O)[O-])c1N1CCN(C(c2ccccc2)c2ccccc2)CC1 0.986%
CSc1nc(N)n(-c2ccccc2)n1 2.24%
CCCCCCCCc1ccc(C(=O)O)cc1 1.13%
N#CC(C#N)=C/C=C(/Sc1nc2cc(Cl)ccc2s1)c1ccc(Cl)cc1 3.07%
COCn1nnc2ccccc21 0.294%
OCCNc1nc2ccccc2[nH]1 -2.41%
CC(=O)N1C=CC(c2c[nH]c3ccccc23)C=C1 -3.18%
Cc1cc(C)n(/N=c2\sc(-c3ccccc3)cn2C2CC3C=CC2C3)c(=O)c1C#N (configuration not stated) 1.38%
CSc1ccc(C(F)(F)F)cc1NC(=S)Nc1ccccc1 0.0132%
COc1cc(CC/C(C)=N/O)ccc1O 3.22%
COc1ccccc1C1CCN(c2ccc([N+](=O)[O-])cn2)CC1 3.68%
O=C(Nc1ccccc1)O/N=C1/CCCc2occc21 -1.78%
CCOC(=O)N/N=C(\C)c1cccc(NC(C)=O)c1 -0.548%
NC(=O)c1c(C(F)(F)F)cc(C(F)(F)F)cc1C(F)(F)F -0.0338%
O=S(=O)(CCN1CCC(C(F)(F)F)CC1)c1ccccc1 5.79%
O=C(O)c1cnc(NCc2ccccc2)s1 -5.43%
N#C/C(=C\c1ccsc1Sc1ccc(Cl)cc1)S(=O)(=O)c1ccc(Cl)cc1 -9.13%
COc1ccccc1NC(=O)c1ccc(C#Cc2ccccc2)o1 -10.2%
O=C(O)c1onc2ccccc12 -2.58%
